Assay results published in PubChem BioAssay (NCATS).
Results filed as inconclusive are left out. Calls of active or inactive are those of the source. The call rests on the fitted dose curve; in most records, active means well fitted cell-killing curve with a large enough effect; inconclusive means small, poorly fitted or top-dose-only effect, or effect the other way; inactive means no such curve, though single readings can be large or run the other way.

Assay: Quantitative High-Throughput drug screen in 47 multiple myeloma cell lines against the NCATS MIPE library collection: INA6_PLB cell viability assay (AID 1918965; further: nearly all actives have a fitted effect of over 55% in size)
Conditions: INA6 myeloma viability, CellTiter-Glo ATP luminescence, 48 h; series mostly up to 45.8 µM
Source text: PI: Beverly A. Mock Ph.D.
Laboratory of Cancer Biology and Genetics,
Center for Cancer Research, National Cancer Institute,
National Institute of Health, Bethesda, Maryland
Drug resistance and disease progression are common in multiple myeloma (MM) patients, underscoring the need for new therapeutic combinations. […] We hypothesized that effective combinations would reduce MYC expression and enhance p16 activity. […] These preclinical data identify potentially useful drug combinations for evaluation in drug-resistant MM and reveal potential mechanisms of combined drug sensitivity.
Described herein is the primary MIPE qHTS used to cherrypick compounds. Validated compounds were then further tested for potential synergistic activiy.
[1] Peat TJ, Gaikwad SM, Dubois W, Gyabaah-Kessie N, Zhang S, Gorjifard S, Phyo Z, Andres M, Hughitt VK, Simpson RM, Miller MA, Girvin AT, Taylor A, Williams D, D'Antonio N, Zhang Y, Rajagopalan A, Flietner E, Wilson K, Zhang X, Shinn P, Klumpp-Thomas C, McKnight C, Itkin Z, Chen L, Kazandijian D, Zhang J, Michalowski AM, Simmons JK, Keats J, Thomas CJ, Mock BA. Drug combinations identified by high-throughput screening promote cell cycle transition and upregulate Smad pathways in myeloma. Cancer Lett. 2023 Aug 1;568:216284. doi: 10.1016/j.canlet.2023.216284. Epub 2023 Jun 24. PMID: 37356470; PMCID: PMC10408729.
SEQUENCE No. (e.g., 1, 2, 3, etc.); […] (e.g., Cells, Incubation, Reagent, etc.); VALUE and DESCRIPTION.
1; Cells; 5 uL; white, solid bottom 1536-well Greiner assay plate.
2; Compounds; 23 nL; Kalypsis pin tool (Wako USA) equipped with a 1536-well pin head to transfer to the assay plates.
3; Incubation; 48 hours; 37C incubation.
4; Reagent;5uL; CellTiter Glo (Promega).
5; Detector; 425V; Luminescence; Viewlux PerkinElmer.
NOTES (numbers refer to Sequence numbers above)
1. The cell-based screening methods employed in this study were like those previously published. Briefly, the corresponding myeloma cell lines were screened in 1,536-well plates with 500 cells, 5-uL per well for inhibition of cell viability (assessed by measuring ATP levels with CellTiterGlo).
2. NCATS MIPE 4.0 library of approved and investigational drugs were added using the Kalypsis pin tool. Wells treated with DMSO only for 100% viability and media only wells for 0% viability were used as controls.
3. The assay plates were covered and incubated for 48 hours in a 37C, 5% CO2 incubator with controlled humidity.
4. After 48 hours, CellTilter-GloTM luminescent substrate mix (Promega) reagent was added to the assay plate and plates we incubated for 5 min at room temperature.
5. Signal was measured as median relative luminescence units on a ViewLux (PerkinElmer) multiplate reader.
[1] Heske CM, Davis MI, Baumgart JT, Wilson K, Gormally MV, Chen L, Zhang X, Ceribelli M, Duveau DY, Guha R, Ferrer M, Arnaldez FI, Ji J, Tran HL, Zhang Y, Mendoza A, Helman LJ, Thomas CJ. Matrix Screen Identifies Synergistic Combination of PARP Inhibitors and Nicotinamide Phosphoribosyltransferase (NAMPT) Inhibitors in Ewing Sarcoma. Clin Cancer Res. 2017 Dec 1;23(23):7301-7311. doi: 10.1158/1078-0432.CCR-17-1121. Epub 2017 Sep 12. PMID: 28899971; PMCID: PMC6636827.
Potency means the concentration at half of the fitted maximal effect.

| Structure (SMILES) | Potency |
| --- | --- |
| CC1(C)CCC2=C(O1)c1ccccc1C(=O)C2=O | 20.9 µM (active) |
| CCn1c(C(=O)N(C2CC2)C2CC2)cc2c3c(ncn3C)c(Nc3cc(C)n(C)n3)nc21 | 16.6 µM (active) |
| COc1ccc(Cc2nccc3cc(OC)c(OC)cc23)cc1OC | 20.9 µM (active) |
| Cc1c(NC(=O)c2ccc(C(C)(C)C)cc2)cccc1-c1cn(C)c(=O)c(Nc2ccc(C(=O)N3CCOCC3)cc2)n1 | 23.5 µM (active) |
| CS(=O)(=O)N(Cc1ccco1)CC(O)Cn1c2ccccc2c2ccccc21 (stereo not given) | 18.7 µM (active) |
| CC(=NNC(=S)N1CCC1)c1ccccn1 | inactive |
| NC1=N[C@@]2(c3cc(NC(=O)c4ccc(F)cn4)ccc3F)COC[C@@H]2CS1 | 14.8 µM (active) |
| Cn1c(N2CCCCS2(=O)=O)nc(C(=O)NCc2ccc(F)cc2)c(O)c1=O | inactive |
| c1cc(-c2sc(-c3ccncc3)c(-c3ccncc3)c2-c2ccncc2)ccn1 | 18.7 µM (active) |
| O=C1NC(=O)C(=Cc2ccc(-c3ccc(F)cc3)o2)S1 | inactive |
| Cc1ccc(F)c(NC(=O)Nc2ccc(-c3cccc4[nH]nc(N)c34)cc2)c1 | 16.6 µM (active) |
| Nc1ncnc2c1nc(Cl)n2[C@@H]1O[C@H](CO)[C@@H](O)[C@@H]1O | 2.09 µM (active) |
| C=C1C(=O)[C@@]23C(CC[C@@H]1[C@H]2O)[C@@]12CO[C@]3(O)[C@@H](O)[C@@H]1C(C)(C)CC[C@@H]2O (stereo not given in full) | 1.18 µM (active) |
| CC[C@H]1OC(=O)[C@H](C)C(=O)[C@H](C)[C@@H](O[C@H]2O[C@H](C)C[C@H](N(C)C)[C@@H]2O)[C@](C)(OC)C[C@@H](C)C(=O)[C@H](C)[C@H]2N(CCCCn3cnc(-c4cccnc4)c3)C(=O)O[C@]12C | inactive |
| COc1cc(Nc2ncc(F)c(Nc3ccc4c(n3)NC(=O)C(C)(C)O4)n2)cc(OC)c1OC | 1.18 µM (active) |
| Cc1ccn(-c2ccc(-c3ncco3)cc2)c(=O)c1-c1ccc2nc(N)ncc2c1 | 0.662 µM (active) |
| Clc1ccc(C(c2ccc(Cl)cc2)n2cc[n+](CC(OCc3ccc(Cl)cc3Cl)c3ccc(Cl)cc3Cl)c2)cc1 (stereo not given) | 8.33 µM (active) |
| O=c1c(-c2ccc(O)cc2)coc2cc(O)ccc12 | inactive |
| CC1(C)O[C@H]2C[C@@H]3[C@H]4CCC5=CC(=O)C=C[C@]5(C)[C@@]4(F)[C@@H](O)C[C@]3(C)[C@]2(C(=O)CO)O1 | inactive |
| CC(C)(C(=O)NCC(F)(F)C(F)(F)F)C(=O)N[C@@H]1C(=O)Nc2ccccc2-c2ccccc21 | 18.7 µM (active) |

| Structure (SMILES) | Potency |
| --- | --- |
| CCOC1OC(=O)C[C@H]1NC(=O)[C@@H]1CCCN1C(=O)[C@@H](NC(=O)c1ccc(N)c(Cl)c1)C(C)(C)C (stereo not given in full) | inactive |
| O=C1c2ccccc2-[n+]2ccc3c([nH]c4ccccc43)c21 | 1.18 µM (active) |
| N[C@H](CSC(c1ccccc1)(c1ccccc1)c1ccccc1)C(=O)O | 7.43 µM (active) |
| COc1cc2nc(-c3ccc(N4CCN(C)CC4)cc3)nc(NCCN3CCOCC3)c2cc1OC | 0.0372 µM (active) |
| Clc1ccc(COC(Cn2ccnc2)c2ccc(Cl)cc2Cl)cc1 (stereo not given) | 20.9 µM (active) |
| C=CCc1ccc(O)c(-c2ccc(O)c(CC=C)c2)c1 | 18.7 µM (active) |
| Cc1ccc(/C=N/NC(=O)c2ccccc2Oc2ccccc2)o1 | 16.6 µM (active) |
| COc1ccc(-c2cc(=O)c3c(O)cc(O)cc3o2)cc1O | 8.33 µM (active) |
| CCS(=O)(=O)N1CC(CC#N)(n2cc(-c3ncnc4[nH]ccc34)cn2)C1 | 0.418 µM (active) |
| O=c1cc(N2CCOCC2)oc2c(-c3cccc4c3sc3ccccc34)cccc12 | 2.96 µM (active) |
| O=c1cc(-c2cccc3c2Sc2ccccc2S3)oc(N2CCOCC2)c1 | 18.7 µM (active) |
| O=C(NCc1ccncc1)C12C[C@H]3C[C@@H](C1)CC(c1ccc(Cl)cc1)(C3)C2 | 20.9 µM (active) |
| Cc1c(O)cccc1C(=O)N[C@@H](CSc1ccccc1)[C@H](O)CN1C[C@H]2CCCC[C@@H]2C[C@@H]1C(=O)NC(C)(C)C | 23.5 µM (active) |
| CC(=O)Oc1cc2c(s1)CCN(C(C(=O)C1CC1)c1ccccc1F)C2 (stereo not given) | 4.69 µM (active) |
| CC(C)=CC[C@@H](O)C1=CC(=O)c2c(O)ccc(O)c2C1=O | 0.296 µM (active) |
| CC(=O)N(C)C1(c2ccccc2)CCN(CCC[C@]2(c3ccc(Cl)c(Cl)c3)CCCN(C(=O)c3ccccc3)C2)CC1 | 10.5 µM (active) |
| O=C(Nc1c(Cl)cncc1Cl)c1ccc(OC(F)F)c(OCC2CC2)c1 | 37.2 µM (active) |
| Nc1nc(F)nc2c1ncn2[C@@H]1O[C@H](COP(=O)(O)O)[C@@H](O)[C@H]1O | inactive |
| C[C@H](NC(=O)c1sccc1OCc1ccc(Cl)cc1)c1ccccc1 | 26.4 µM (active) |
| CN(C)Cc1ccc(-c2nc3cccc4c3n2CCNC4=O)cc1 | 16.6 µM (active) |
